# Results taken from PubChem BioAssay (NCI).
# This is part of a sample that, as a whole, favours compounds with a hit. Of some 83,000 tested, about 20% had one in any assay.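 Single-concentration screen, 48 h exposure, 96-well plates. Endpoint: percent growth. Below 10 = active.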 Values without a mark were called inactive. Activity calls are given as the source filed them.
# Test system: HL-60(TB) leukemia
# Assay: NCI-60 one-dose screen, 48 h (100 = growth as untreated, 0 = no growth, -100 = all killed)
# Settings: 10 µM unless noted
row,SMILES,growth
1,Cc1c(C)c2c(c(C)c1OCC(=O)O)CC[C@@](C)(CCC[C@@H](C)CCC[C@@H](C)CCCC(C)C)O2,1.94% [50 µM] (active)
2,COc1cc(-c2n/c(=C\c3c(O)[nH]c4ccc(Cl)cc34)cc3c2=Nc2ccccc2-3)cc(OC)c1OC,48.3%
3,COc1cc(NC(N)=NCCC(C)(C)Oc2ccc(C(F)(F)F)cc2)ncc1C#N,-51.1% (active)
4,O=C(/C=C/C12c3ccccc3C(c3ccccc31)C1C(=O)N(c3ccc(Cl)cc3)C(=O)C12)c1ccccn1 (stereo not given),-19.4% (active)
5,CCNC(=O)Oc1ccc(/C(=C(\C)c2ccccc2)c2ccc(OCCN(CC)CC)cc2)cc1,52.5%
6,CN1C2CCC1/C(=C\c1ccc(Cl)cc1)C(=O)/C2=C/c1ccc(Cl)cc1,20.3%
7,Nc1cc(-c2ccc(Cl)cc2)nn1-c1nnc(/C=C/c2ccco2)c(=O)[nH]1,52.2%
8,Nc1n[nH]c2cccc(C#Cc3cccc(C(=O)Nc4ccc(Cl)c(C(F)(F)F)c4)c3)c12,21%
9,COc1cc(-c2nn(-c3cccc(NC(=O)Nc4cccc(C(F)(F)F)c4)c3)cc2-c2ccncc2)ccc1Cl,-18.7% (active)
10,COC(=O)c1ccc2[nH]c(O)c(C(=Nc3ccc(N(C)C(=O)CN4CCN(C)CC4)cc3)c3ccc(CCO)cc3)c2c1,7.24% (active)
11,CC(=O)OC[C@]12CC[C@@H](c3cn(Cc4ccc(Cn5cc([C@@H]6CC[C@]7(COC(C)=O)CC[C@]8(C)[C@H](CC[C@@H]9[C@@]%10(C)CC[C@H](OC(C)=O)C(C)(C)[C@@H]%10CC[C@]98C)[C@@H]67)nn5)cc4)nn3)[C@@H]1[C@H]1CC[C@@H]3[C@@]4(C)CC[C@H](OC(C)=O)C(C)(C)[C@@H]4CC[C@@]3(C)[C@]1(C)CC2,90.5%
12,O=C(NC[C@H](O)CO)c1ccncc1Nc1ccc(I)cc1F,24.2%
13,Nc1cc(O)cc2cccnc12,98.5%
14,Cc1ccc(NC(=O)c2ccc(CN3CCN(C)CC3)cc2)cc1Nc1nc(-c2cccnc2)cs1,57.9%
15,C=C1C(=O)O[C@H]2[C@H]1CC/C(COC(=O)c1cc3cc(Cl)ccc3[nH]1)=C\CC[C@@]1(C)O[C@@H]21,-46% (active)
16,COc1ccc(C(Cc2ccccc2)NCCN2CCOCC2)cc1 (stereo not given),93.8%
17,NCCCN(CCCN)CCCNCc1c2ccccc2c(CNCCCN(CCCN)CCCN)c2ccccc12,100%
18,COC(=O)[C@@H](OC)[C@@H]1Cc2cc3cc(OC4CC(OC5CC(O)C(O)C(C)O5)C(O)C(C)O4)c(C)c(O)c3c(O)c2C(=O)[C@H]1OC1CC(OC2CC(OC3CC(C)(O)C(O)C(C)O3)C(O)C(C)O2)C(O)C(C)O1 (stereo not given in full),-33.5% (active)
19,COc1ccc(C2=NN(/C=C3\SC(=O)NC3=Nc3ccc(F)cc3)C(c3ccc(F)cc3)C2)cc1 (stereo not given),98.1%
20,Cc1ccc(S(=O)(=O)N/N=C\c2cc(Cl)ccc2O)cc1,91.7%

row,SMILES,growth
1,CC1CCc2c(sc(NC(=O)CSc3nnc4ccccn34)c2C(N)=O)C1 (stereo not given),74.9%
2,CCOc1cc2c(Cl)ncnc2c(OCC)c1OCC,-16.4% (active)
3,CC(=O)OCC(=O)O[C@@H]1C[C@]2(C(C)C)O[C@@]1(C)[C@@H]1CC[C@@H](C)[C@H]1[C@@H]2OC(=O)/C=C/c1ccccc1,82.6%
4,CC1CCN(C(=O)OCc2nc3nc(Cl)nc(N4CCOCC4)c3[nH]2)CC1,-43.5% (active)
5,COc1cc(/C=C2/C=C(c3ccc(C(C)(C)C)cc3)N(CCc3ccc(S(N)(=O)=O)cc3)C2=O)cc(OC)c1OC,20.5%
6,O=S(=O)(NC1c2ccccc2Oc2ccccc21)c1cc(Cl)ccc1Cl,86.7%
7,Cc1cc(=O)n(C(=O)Nc2ccccc2Cl)c2cc(O)ccc12,107%
8,COc1ccc2cc1Oc1ccc(cc1)C[C@H]1c3c(cc4c(c3Oc3cc5c(cc3OC)CCN(C)[C@@H]5C2)OCO4)CCN1C,36.3%
9,O=c1c2c3c(sc2n2c(-c4cc(-c5ccccc5)nn4-c4ccccc4)nnc2n1Cc1ccccc1)CCCC3,50.7%
10,COc1ccc(CCN2C(=O)/C(=C/c3ccc(C4Oc5ccccc5C5CC(c6ccccc6)=NN54)cc3)SC2=S)cc1 (stereo not given),97.7%
11,CC/C(=C(/c1ccc(O)cc1)c1ccc(OCCN2CCCCC2)cc1)c1ccc(OC)cc1,81.6%
12,Nc1ncnc2c1c(-c1ccc(Oc3ccccc3)cc1)nn2C[C@H]1SSC[C@H]1O,-31.9% (active)
13,Cc1ccc(NC(=O)c2nc(S(C)=O)oc2-c2ccc(F)cc2)cc1Nc1nccc(-c2cccnc2)n1 (stereo not given),47.3%
14,CC(c1ccccc1)N(C)C (stereo not given),88.5%
15,CCNCc1ccccc1,101%
16,O=C1C(Cl)=C(Cl)C(Cl)(Cl)C(Cl)C1(Cl)Cl (stereo not given),77.7%
17,COC(=O)c1ccc(C2Nc3ccc(S(=O)(=O)Nc4ccc(C)c(C)c4)cc3C3OCCC23)cc1 (stereo not given),59.3%
18,COC(=O)[C@]12CC[C@@H](C)[C@H](C)[C@@H]1C1=CC[C@@H]3[C@@]4(C)C(C=O)=C[C@@](C)(COC(=O)c5ccco5)[C@@H]4[C@H](O)C[C@@]3(C)[C@]1(C)CC2,-21.9% (active)
19,O=C1c2cc(Br)ccc2Oc2cc([N+](=O)[O-])ccc2N1c1ccc(I)cc1F,81.2%
20,CCC(O)C(C)(C)C (stereo not given),114%
